Measurements from PubChem BioAssay AID449 (The Scripps Research Institute Molecular Screening Center, 2006).
About 320 (0.57%) of roughly 56,000 compounds were called active.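 The calls were made as follows: active = activation above a cutoff set at the mean activation of all tested compounds plus 3 SD (cut at about 54% in these data); inactive = the rest, inconclusive results apart.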 Only a selection was taken, and actives are over-represented in it overall.

Biological target: Sphingosine 1-phosphate receptor 1 (Homo sapiens) (UniProt P21453)
Experiment: S1P1 agonists and agonism potentiators, primary screen, cell-based, primary and confirmation screens, CRE-bla reporter (AID 449);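 also: forskolin at 4 µM as EC80 and the EC20 agonist is SEW2871; 100% = SEW2871 at its EC100 plus forskolin at EC80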
Settings: S1P1 CRE-bla cells, forskolin, beta-lactamase FRET, potentiator mode, at 9.5 µM, stronger effect = higher value, 100% = saturating reference agonist, 0% = basal, S1P1 agonist co-added at EC20, 2 nM
[1] = measured here: confirmation screen, triplicate average

Sequence of Sphingosine 1-phosphate receptor 1 (Homo sapiens) (P21453 whole entry, looked up): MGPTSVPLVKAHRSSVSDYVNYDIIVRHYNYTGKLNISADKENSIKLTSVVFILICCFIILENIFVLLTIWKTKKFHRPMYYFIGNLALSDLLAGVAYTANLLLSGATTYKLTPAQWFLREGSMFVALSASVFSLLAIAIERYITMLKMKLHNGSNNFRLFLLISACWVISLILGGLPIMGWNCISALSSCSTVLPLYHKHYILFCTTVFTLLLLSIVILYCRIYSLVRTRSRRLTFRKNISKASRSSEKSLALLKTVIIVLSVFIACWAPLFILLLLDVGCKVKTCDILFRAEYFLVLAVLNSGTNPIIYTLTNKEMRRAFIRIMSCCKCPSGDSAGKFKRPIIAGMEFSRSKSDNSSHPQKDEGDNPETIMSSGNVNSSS

Compound	activation	activation [1] [%]
Cc1cc(Cl)ccc1N1C(=O)CC(SCCC(=O)O)C1=O (stereo not drawn)	15% (inactive)	
CC12CCC(C(=O)N(CCC#N)CCC#N)(CC1=O)C2(C)C (stereo not drawn)	-0.9% (inactive)	
C#CCN1CC(C)/C(=N/O)CC1C (stereo not drawn)	-13.4% (inactive)	
COc1ccc(S(=O)(=O)N2CCN(C(=O)c3cccs3)CC2)cc1OC	15.9% (inactive)	
Cc1ccnc(SCCn2c(N(C)Cc3ccccc3)nc3c2c(=O)n(C)c(=O)n3C)n1	-31.4% (inactive)	
CCN(CC)S(=O)(=O)c1ccc2nc(CSc3nnnn3-c3ccc(O)cc3)[nH]c2c1	-21.4% (inactive)	
CCc1ccccc1N(CC(=O)NCCSCc1ccco1)S(C)(=O)=O	-204% (inactive)	
COc1ccc(OC)c(C(=O)c2coc3ccc(OC)cc23)c1	7.5% (inactive)	
Cc1ccc(S(=O)(=O)C2(S(=O)(=O)c3ccc(C)cc3)CCCC2)cc1	-19.8% (inactive)	
CCOC(=O)C1Cn2c(nc3c(c2=O)C(C)(CC)Cc2ccccc2-3)S1 (stereo not drawn)	-35.4% (inactive)	
c1nnc2c3c4c(sc3ncn12)CCC4	-8.2% (inactive)	
COc1ccccc1-n1nnnc1S(=O)(=O)Cc1ccc(Cl)cc1	89.3% (active)	76
CC1CN(Cc2nc3c(c(=O)n(C)c(=O)n3C)n2Cc2cccc(Cl)c2)CC(C)O1 (stereo not drawn)	-22.8% (inactive)	
Fc1ccc2[nH]c3c(N4CCN(Cc5ccc6c(c5)OCO6)CC4)ncnc3c2c1	106% (active)	116
O=C(c1cccs1)N1CCN(Cc2ccc3c(c2)OCO3)CC1	1.7% (inactive)	
O=P(O)(CN1CCCCC1)CN1CCCCC1	-3% (inactive)	
Cc1ccsc1C(=O)OCC(=O)c1cc(C)n(CC2CCCO2)c1C (stereo not drawn)	57% (active)	84.7
COc1ccc(-c2c(C)nn3c(N4CCC(C(=O)N5CCCCC5)CC4)cc(C)nc23)cc1OC	-7.7% (inactive)	
O=C(COc1ccc(Cl)cc1)Nc1ccccc1CO	0% (inactive)	
CN1CCN(c2cc(=O)n(-c3ccc(Cl)cc3)c(=O)[nH]2)CC1	-1.5% (inactive)	

Compound	activation	activation [1] [%]
c1ccc(-n2ncc3c2ncn2c(CSc4nc5ccccc5s4)nnc32)cc1	-7.8% (inactive)	
CCN(CC)P(=O)(C(NC(=O)OC)C(F)(F)C(F)(F)C(F)(F)C(F)F)N(CC)CC (stereo not drawn)	2.6% (inactive)	
COCCn1nnnc1C(c1ccccc1Cl)N1CCN(c2ccccc2OC)CC1 (stereo not drawn)	-15.5% (inactive)	
Fc1ccc2[nH]c3c(N4CCSCC4)ncnc3c2c1	73% (active)	103
O=C(NCCN1C(=O)C2C3C=CC(C3)C2C1=O)Nc1ccccn1 (stereo not drawn)	1.7% (inactive)	
COc1cc(-c2noc(C3CCCN(S(=O)(=O)c4cccc(Cl)c4)C3)n2)cc(OC)c1OC (stereo not drawn)	91.7% (active)	85.9
O=C(Nc1c(-c2ccccc2)nc2c(Br)cc(Br)cn12)c1ccco1	17.7% (inactive)	
O=C(c1cc(-c2ccccc2O)on1)N1CCCC1	-19% (inactive)	
Cc1cccc(NC(=O)COc2ccccc2C)n1	15.3% (inactive)	
CS(=O)(=O)N(Cc1nc2sc3c(c2c(=O)[nH]1)CCCC3)C1CCCCC1	-3.8% (inactive)	
O=P(c1cccs1)(c1cccs1)c1cccs1	-23.6% (inactive)	
CCCN1CCN(C(=O)Cn2ncc3ccccc32)CC1	-19.3% (inactive)	
CCCCCCn1c(SCC(=O)c2ccccc2)nc2c1c(=O)[nH]c(=O)n2C	-26.5% (inactive)	
CN(C)c1ccnc2sc3c(=O)n(Cc4ccccc4)cnc3c12	75.3% (active)	84.4
CC(C)Oc1ccc(C(=O)Nc2cc(=O)n(C)c(=O)n2C)cc1	-4.5% (inactive)	
CCCCn1c(CCCNC(=O)CC)nc2ccccc21	-7% (inactive)	
CCCOC(=O)c1cc2ccccc2oc1=O	-2.5% (inactive)	
COc1ccc(CC(=O)n2nc(-c3cccnc3)nc2N)cc1	2.4% (inactive)	
CC1CSc2nnc(CCc3ccccc3)n21 (stereo not drawn)	-14.3% (inactive)	
Cc1ccc(-n2ncc3c(N4CCN(c5ccc(F)cc5)CC4)ncnc32)c(C)c1	-9.5% (inactive)	

Compound	activation	activation [1] [%]
CCN1CCCC1CNc1ncnc2c1[nH]c1ccc(F)cc12 (stereo not drawn)	4.2% (inactive)	
COc1ccc(C2C(C#N)=C(N)Oc3cc(N)ccc32)cc1OC (stereo not drawn)	-18% (inactive)	
CC1Cc2ccccc2N1C(=O)CSc1nnc(-c2ccc(S(=O)(=O)N3CCCCC3)cc2)o1 (stereo not drawn)	-18.5% (inactive)	
COCCOC(=O)C1=C(C)N=c2s/c(=C\c3cccs3)c(=O)n2C1c1cccs1 (stereo not drawn)	2.2% (inactive)	
CC(=O)N1CCN(c2cccc(C)c2C)CC1	-9.6% (inactive)	
COc1ccc(C)c2sc(=NC(=O)c3ccc(C#N)cc3)n(C)c12	-12.3% (inactive)	
Fc1ccc(Br)cc1/C=N/n1cnnc1	-20% (inactive)	
COC(=O)c1c(-c2ccc(C)cc2)csc1N	23% (inactive)	
CC(C)OCCCNc1ncnc2c1[nH]c1ccc(F)cc12	91.1% (active)	110
COc1ccc(-c2nnc(SCC(=O)c3cccs3)o2)c(OC)c1	8.5% (inactive)	
CCOC(=O)C1CCCN(C(=O)Cn2ncc3c(=O)oc4ccc(C)cc4c32)C1 (stereo not drawn)	-8.1% (inactive)	
Cc1ccc(-c2nc(CS(=O)CC(=O)N3CCN(c4ncccn4)CC3)c(C)o2)cc1 (stereo not drawn)	-2.4% (inactive)	
Cc1nc(C)c(C(=O)Nc2cccc(C)c2C)o1	-15.9% (inactive)	
Cc1ccccc1OCC(=O)Nc1ccc(N2CCN(C(=O)C(C)C)CC2)c(Cl)c1	92.5% (active)	68.2
CN(CCCC(=O)Nc1nccs1)S(=O)(=O)c1ccc(Cl)cc1	20.6% (inactive)	
CCSC(C)CC1C/C(=N/O)c2c(C)noc2C1 (stereo not drawn)	-5.8% (inactive)	
Cc1ccc(C2c3c(oc4ccc(C)cc4c3=O)C(=O)N2CCCN2CCOCC2)cc1 (stereo not drawn)	3.6% (inactive)	
CN1CCN(c2ccc(NC(=O)COc3ccc(Cl)cc3Cl)cc2)CC1	-9.3% (inactive)	
Cn1c(SCC(=O)N2CCOCC2)nnc1-c1ccc(NC(=O)c2ccccc2F)cc1	2.6% (inactive)	
O=C(NCc1ccc(Cl)c(Cl)c1)c1cccnc1	10.2% (inactive)	
